A short description of experiment [1]: qHTS Assay for Identification of Small Molecule Agonists for Hypoxia Response Element Signaling Pathway (AID 914; active = well fitted activation curve with a large enough effect in the signal ratio, with a control signal flat, not every such curve was filed as active; the % refers to the signal ratio; also: % of control where 0% means no effect). The conditions noted are these: ME-180 (cervical carcinoma) HRE-bla reporter, beta-lactamase ratio, CoCl2, 17 h; activation: stronger effect = higher value. The gist of the method: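 Reporter activity (beta-lactamase, CCF4 460nm/530nm ratio) in HRE-bla ME-180 cells is recorded after 17 h compound exposure with EC50 CoCl2 at 37 degrees Celsius. AC50 values come from titration data.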

Experiment [2] in a line: Confirmation and Secondary Assay for Modulators of Hemoglobin Beta Chain Splicing at IVS2 654 locus (AID 910; active = well fitted activation curve with a large enough effect;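 also: HeLa cells stably carrying EGFP split by mutant beta-globin IVS2-654 intron; per-well total GFP intensity by laser scanning cytometry after 2-day treatment; % of control where 0% means no effect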). The method, boiled down: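 Readout: per-well total peak green fluorescence (488 nm ex, 500–520 nm em) from objects 5–250 µm, reflecting correct splicing of an EGFP-654 reporter. Compounds were applied for 2 days at 37 °C to overnight-plated HeLa EGFP-654 cells; controls were DMSO and 500 nM IVS2-654 PNA.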

Experiment [3] is described as follows: Confirmation and Secondary Assay for Modulators of Hemoglobin Beta Chain Splicing at IVS2 705 locus (AID 930; active = well fitted activation curve with a large enough effect;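 also: HeLa cells stably expressing the EGFP-705 splicing reporter; GFP fluorescence per well restored by corrected splicing of the IVS2-705 intron in EGFP; % of control where 0% means no effect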). The gist of the method:
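Stable HeLa line with EGFP disrupted by mutant beta-globin intron 2 (705). Overnight attachment, then 2 days of compound at 37C, 5% CO2. Signal: peak GFP intensity summed over objects 5-250 µm.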

Experiment [4] can be described thus: qHTS profiling of the MIPE4 collection as inhibitors of Plasmodium falciparum (3D7) proliferation (AID 743344).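 Also: scaled between DMSO vehicle wells and 0.29 µM artemisinin as full inhibition.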 To be noted: P. falciparum 3D7 in erythrocytes, SYBR Green DNA fluorescence, 72 h; at 9.64 µM (top of the series). The method, boiled down: (§1)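 Erythrocytes infected with P. falciparum (0.3% parasitemia, 2.5% hematocrit) incubated with compounds 72 h at 37 C, 5% CO2. Lysis with saponin/Triton buffer containing SYBR Green I, overnight at room temperature in the dark; DNA fluorescence (485/535 nm) normalised to 0.29 uM artemisinin and DMSO.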
(Quantitative high-throughput screening tests each substance at several concentrations.)

Experiment [5] in a line: qHTS profiling of the MIPE4 collection as inhibitors of Plasmodium falciparum (DD2) proliferation (AID 743345). To be noted: P. falciparum Dd2 in erythrocytes, SYBR Green DNA, 72 h; at 9.64 µM (top of the series). The gist of the method:
as §1

Experiment [6] is described as follows: qHTS profiling of the MIPE4 collection as inhibitors of Plasmodium falciparum (DD2) proliferation (Rep 2) (AID 743346). The conditions noted are these: P. falciparum Dd2 in erythrocytes, SYBR Green DNA, 72 h; at 9.64 µM (top of the series). The gist of the method:
as §1

Experiment [7] is described as follows: qHTS profiling of the MIPE4 collection as inhibitors of Plasmodium falciparum (HB3) proliferation (AID 743347).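 Also: plate controls were DMSO vehicle wells for no effect and artemisinin wells for full effect.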 To be noted: P. falciparum HB3 in erythrocytes, SYBR Green DNA, 72 h; at 9.64 µM (top of the series). The gist of the method:
as §1

SMILES strings stand for the structures. Inconclusive results are not listed. The source made the active and inactive calls. Unless noted, no rule for the calls is given here.

Take `COc1ccc([C@@H]2CC(=O)c3c(O)cc(O[C@H]4O[C@@H](CO[C@H]5O[C@@H](C)[C@@H](O)[C@@H](O)[C@@H]5O)[C@@H](O)[C@@H](O)[C@@H]4O)cc3O2)cc1O`: the activation in experiment [1] was -3.87% (inactive).

Take `CO/N=C(\C(=O)N[C@@H]1C(=O)N2C(C(=O)O)=C(COC(N)=O)CS[C@@H]12)c1ccco1`: the activation in experiment [1] is 3.41% (inactive).

Take `CC(C)(N=NC(C)(C)C(=N)N)C(=N)N`: the Potency result in experiment [2] and in experiment [3] was “inactive” throughout.

In experiment [4], `CO[C@H]1C=CO[C@]2(C)Oc3c(C)c(O)c4c(O)c(c5c(c4c3C2=O)NC2(CCN(CC(C)C)CC2)N=5)=NC(=O)C(C)=CC=C[C@@H](C)[C@@H](O)[C@@H](C)[C@@H](O)[C@@H](C)[C@@H](OC(C)=O)[C@@H]1C` showed a parasite growth, % of DMSO control of 68.3%. In experiment [5], this molecule had a parasite growth remaining, % of DMSO control (lower = more inhibition) of 68.3%. The molecule also returned a parasite growth, % of control (lower = inhibition) in experiment [6] of 36%. Also, in experiment [7], the growth, % of control stood at 93.1%.

As for `Cc1noc(C)c1-c1nc(Nc2ccncc2)c2ccccc2n1`, the Potency entry in experiment [2] and in experiment [3] was “inactive” in each case.
